Sampled rows, rich in hits. Any-hit rate of the full collection: about 2.4%.
CHRM1 antagonist: human M1 muscarinic receptor antagonists, primary screen, CHO-K1 cells, Fluo-8 calcium fluorescence, 1536-well. 360,000 tested, 1.3% active. AID 588852, 2011. CHO-K1 hM1, ACh EC80 antagonist. Muscarinic acetylcholine receptor M1 (Homo sapiens), P11229. inhibition, % at 3 µM;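 active = percent inhibition above its own plate's cutoff, namely the mean of that plate's compound wells plus 3 SD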;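 also: peak over basal fluorescence ratio during 140 s after agonist addition; 0% = ACh EC80 plus DMSO and 100% = DMSO alone without agonist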
Target sequence (P11229 whole entry, looked up): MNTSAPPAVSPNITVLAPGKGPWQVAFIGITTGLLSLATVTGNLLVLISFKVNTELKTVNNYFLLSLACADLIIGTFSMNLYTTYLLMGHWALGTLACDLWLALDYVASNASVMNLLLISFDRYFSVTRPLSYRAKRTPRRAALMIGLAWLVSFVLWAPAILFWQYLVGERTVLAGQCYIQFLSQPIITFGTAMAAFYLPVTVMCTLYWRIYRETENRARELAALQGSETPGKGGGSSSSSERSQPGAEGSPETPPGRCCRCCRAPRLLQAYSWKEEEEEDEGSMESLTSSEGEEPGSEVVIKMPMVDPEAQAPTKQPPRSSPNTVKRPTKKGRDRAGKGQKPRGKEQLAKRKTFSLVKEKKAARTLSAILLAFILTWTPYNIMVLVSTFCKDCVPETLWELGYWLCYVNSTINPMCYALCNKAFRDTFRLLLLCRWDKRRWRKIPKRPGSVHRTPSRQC
CHO-K1 Ca PAM: nonselective calcium activators in parental CHO-K1 cells, primary screen, counter-screen for M1 PAM project, cell-based, Fluo-8 calcium fluorescence, full deck, 1536-well; 360,000 tested, 0.02% active; AID 602247, 2012; activation, % at 3 µM; ATP EC20; 0% at ATP EC20, 100% at ATP max;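 active = activation above the run cutoff, the mean activation of all test compounds plus 3 SD, cut at about 40% in these data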;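 also: peak over basal fluorescence ratio in a 140 s read after ATP addition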
CHO-K1 Ca antag: counter-screen for M1 antagonists: effect in parental CHO-K1 cells. ATP-induced calcium, Fluo-8 fluorescence. inhibition, % at 3 µM. 360,000 tested, 0.6% active;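 active = inhibition above a per-plate cutoff, the plate's mean sample inhibition plus 3 SD, cut at about 24% in these data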;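 also: 0% = DMSO plus EC80 ATP and 100% = DMSO alone without ATP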
CHRM1 PAM: human M1 muscarinic receptor positive allosteric modulators, primary screen, CHO-K1 cells, Fluo-8 calcium fluorescence, 1536-well; activation, % at 3 µM; 360,000 tested, 0.088% active; Muscarinic acetylcholine receptor M1 (Homo sapiens), P11229; AID 588819, 2011; CHO-K1 hM1, ACh EC20; 0% = ACh EC20, 100% = maximal ACh; in the data active = activation above about 19%, passing the limit was not always enough
M1 ag: human M1 muscarinic receptor agonists, primary screen, Fluo-8 calcium fluorescence, CHO-K1 cells, HTS; Muscarinic acetylcholine receptor M1 (Homo sapiens), P11229; CHO-K1 hM1, agonist mode; 0% DMSO, 100% acetylcholine EC100; activation, % at 3 µM; 360,000 tested, 0.33% active;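 active = activation above the run's mean compound activation plus 3 SD, cut at about 16% in these data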;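 also: peak over basal fluorescence ratio within a 140 s kinetic read after compound addition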
M1 ag parental: counter-screen for M1 agonists: effect in parental CHO-K1 cells | Fluo-8 calcium fluorescence; scaled to maximal ATP response, vehicle zero | activation, % at 3 µM | 360,000 tested, 0.48% active; in the data active = activation above about 15%;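 also: untransfected CHO-K1 host cells lacking M1 receptor as counterscreen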
Starred values were filed as active, the others as inactive; . = no result given; ! = not confirmed by another sample.

SMILES | CHRM1 antagonist | CHO-K1 Ca PAM | CHO-K1 Ca antag | CHRM1 PAM | M1 ag | M1 ag parental
O=C(Cn1c(=S)[nH]c2ccccc2c1=O)N1CCC2(CC1)OCCO2 | 2 | 5 | -1 | -2 | -4 | 1
CC(C)c1ccc(-n2c(O)c(C=NCCN3CCNCC3)c(=O)[nH]c2=S)cc1 | 9 | -4 | -20 | -10 | -10 | 0
COC(=O)C1=C(c2ccc(C(C)=O)cc2)C[C@@H]2CC[C@H]1N2C(=O)NCc1ccc(C(F)(F)F)cc1 | 13 | 9 | -5 | -4 | 24* | 24*
COc1cccc(OC)c1CN1CCCC(C(=O)c2cccc(Cl)c2)C1 (configuration not stated) | 22 | -19 | 7 | -21 | -9 | 0
COC(=O)C1=C(c2ccc(OCc3ccccc3)cc2)C[C@@H]2CC[C@H]1N2C | 34* | 21 | -11 | -28 | -10 | 2
COc1ccc(C(=O)C2CCCN(Cc3cnc(C)s3)C2)cc1OC (configuration not stated) | 5 | 0 | 5 | -10 | -10 | 0
O=C(NCCN1CCC2(CC1)C(=O)NCN2c1cccc(F)c1)c1ccc2ccccc2c1 | . | -19 | 93* | . | . | 41*
CCOC(=O)[C@@H]1[C@H]2COc3ccc(Br)cc3[C@@H]2N2C(=O)N(c3cccc(C)c3)C(=O)[C@]12C | -10 | 13 | -14 | 6 | -6 | 0
O=C1C(=O)N(c2ccccc2)P(=O)(N(CCCl)CCCl)N1c1ccccc1 | 0 | 12 | -5 | 2 | 0 | 0
COc1ccc(N2C(=O)NC(=O)/C(=C\c3cn(C)c4ccccc34)C2=O)cc1 | 1 | 37 | 42* | 0 | -2 | 32*
CC1CCCN(C(=O)CCl)C1 (configuration not stated) | -5 | 33 | -11 | 9 | -4 | 1
CCN(CC)S(=O)(=O)c1cc(NC(=O)C(C)N2CC=C(c3ccccc3)CC2)ccc1C (configuration not stated) | 37* | 19 | -7 | -28 | -15 | 0
CCn1ccnc1CN1CCCC(C(=O)c2cccc(C(F)(F)F)c2)C1 (configuration not stated) | 78* | 8 | -4 | -27 | -10 | 3
COC(=O)C1=C(c2ccc(Cl)c(C(F)(F)F)c2)C[C@@H]2CC[C@H]1N2C(=O)NCCO | 0 | 17 | -13 | -1 | -8 | 0
CC1=CC2OC3CC4OC(=O)C=CC=CC(=O)OCCC(C)C(O)C(=O)OCC2(CC1)C4(C)C31CO1 (configuration not stated) | 37* | -15 | 7 | -18 | 2 | 7
CCOC(=O)C1(CCc2ccccc2)CCN(Cc2cccc3cnccc23)CC1 | 48* | 9 | 6 | -34 | -14 | 0
CCN(CC)CCCOC(=O)C(OC)(c1ccccc1)c1ccccc1 | 99* | 3 | -6 | -36 | -12 | 0
COC(=O)C1=C(c2ccc(OC(F)(F)F)cc2)C[C@@H]2CC[C@H]1N2C(=O)NCCOc1ccc(OC)cc1 | 1 | 6 | -21 | -1 | -4 | 1
Cc1cc(OCC(=O)NC(Cc2ccc(Cl)cc2)C(=O)O)c2c3c(c(=O)oc2c1)CCC3 (configuration not stated) | -1 | -6 | 8 | 4 | -2 | 0
O=c1c2ccccc2nc(/C=C/c2ccc(O)cc2)n1-c1cccc(O)c1 | 6 | 13 | 9 | -2 | -2 | 4
Cc1nc2ccc(Br)cc2c(=O)n1-c1ccc([N+](=O)[O-])c(C(F)(F)F)c1 | 36* | -11 | 19 | -13 | 5 | 13
C=CCC1(Nc2ccccc2)CC(C)N(C)CC1C (configuration not stated) | 97* | -29 | 20 | -27 | -8 | 0
CCCCc1nc(N2CCNCC2)c(C#N)c2c1CSC(C)(C)C2 | 54* | 20 | -12 | -20 | -4 | 1
C[C@]12CCC3C(CC[C@H]4C[C@H](O)CC[C@]34C)C1CC(=O)[C@@H]2O (some centres not stated) | -5 | -7 | -6 | -7 | 2 | 4
C[N+]1(C)C2CC[C@H]1CC(OC(=O)C(CO)c1ccccc1)C2 (some centres not stated) | 100* | -1 | 11 | -27 | -7 | 0
SMILES | CHRM1 antagonist | CHO-K1 Ca PAM | CHO-K1 Ca antag | CHRM1 PAM | M1 ag | M1 ag parental
Fc1ccc(C(OCCN2CCCC2)c2ccc(Br)cc2)cc1 (configuration not stated) | 81* | 8 | -4 | -23 | -8 | 2
COc1ccc(C(=O)C2CCCN(Cc3ccsc3)C2)cc1OC (configuration not stated) | 21 | 17 | -3 | -25 | -10 | 0
OCc1cnc[nH]1 | -26 | -7 | 36* | -1 | 0 | 0
COc1ccc(CN2CCCC(C(=O)c3cccc(Cl)c3)C2)cc1 (configuration not stated) | 42* | 13 | -10 | -27 | -5 | 2
O=C(c1ccc(C(F)(F)F)cc1)C1CCCN(C2CCSCC2)C1 (configuration not stated) | 57* | 15 | -12 | -32 | -14 | 0
Cc1cccc(CN2CCCC(C(=O)c3ccc(C(F)(F)F)cc3)C2)n1 (configuration not stated) | 24 | -10 | 10 | -29 | -12 | 0
ClCC(Br)CBr (configuration not stated) | 12 | -11 | 18 | -8 | -1 | 0
ClC1C(Cl)C(Cl)C(Cl)C(Cl)C1Cl (configuration not stated) | -15 | 16 | 0 | -21 | 47*! | 0
C[N+]1(C)CCC(OC(=O)C(c2ccccc2)c2ccccc2)CC1 | 96* | 7 | 1 | -25 | -8 | 0
Cn1c(O)c(/C=C/C=Nc2ccccc2)c(=O)n(C)c1=S | 34* | 7 | 14 | -17 | 58* | 28*
Fc1cccc(CNCCc2c[nH]c3ccccc23)c1 | -2 | -2 | 3 | 3 | -4 | 0
Cc1ccc(C(=O)C2CN(C)CC2C(=O)c2ccc(C)cc2)cc1 (configuration not stated) | 13 | -1 | 3 | -7 | -2 | 0
COC(=O)C1=C(c2ccccc2OCc2ccccc2)C[C@@H]2CC[C@H]1N2C(=O)NCCc1ccc(F)cc1 | -19 | 20 | -23 | 12 | -4 | 1
O=c1[nH]c2ccccc2n1C1CCN(C(c2ccccc2OC(F)(F)F)c2nnnn2-c2ccc3c(c2)OCCO3)CC1 (configuration not stated) | -16 | 33 | -18 | 1 | 3 | 20*
Cc1ccc(OCC(=O)N2CCN(Cc3ccc4c(c3)OCO4)CC2)cc1 | -4 | -18 | 30* | 5 | -12 | 0

Bioassay records: PubChem, The Scripps Research Institute Molecular Screening Center
